This passage reports Percent Effect results from ChEMBL document CHEMBL3988442, “University of Dundee, Small-Polar-MMV Screening Library” (2021).

Holding throughout (parameters): scale not given: direction of the effect not stated beside the values
For assay [1], the target named is Protein translocase subunit SecA (Escherichia coli (strain K12)) (UniProt P10408). The assay is described as follows: Assay to Identify E. coli SecA ATPase Inhibitors. Format: functional. The settings on record: 30 µM.
Chain of Protein translocase subunit SecA (Escherichia coli (strain K12)) (P10408 whole entry): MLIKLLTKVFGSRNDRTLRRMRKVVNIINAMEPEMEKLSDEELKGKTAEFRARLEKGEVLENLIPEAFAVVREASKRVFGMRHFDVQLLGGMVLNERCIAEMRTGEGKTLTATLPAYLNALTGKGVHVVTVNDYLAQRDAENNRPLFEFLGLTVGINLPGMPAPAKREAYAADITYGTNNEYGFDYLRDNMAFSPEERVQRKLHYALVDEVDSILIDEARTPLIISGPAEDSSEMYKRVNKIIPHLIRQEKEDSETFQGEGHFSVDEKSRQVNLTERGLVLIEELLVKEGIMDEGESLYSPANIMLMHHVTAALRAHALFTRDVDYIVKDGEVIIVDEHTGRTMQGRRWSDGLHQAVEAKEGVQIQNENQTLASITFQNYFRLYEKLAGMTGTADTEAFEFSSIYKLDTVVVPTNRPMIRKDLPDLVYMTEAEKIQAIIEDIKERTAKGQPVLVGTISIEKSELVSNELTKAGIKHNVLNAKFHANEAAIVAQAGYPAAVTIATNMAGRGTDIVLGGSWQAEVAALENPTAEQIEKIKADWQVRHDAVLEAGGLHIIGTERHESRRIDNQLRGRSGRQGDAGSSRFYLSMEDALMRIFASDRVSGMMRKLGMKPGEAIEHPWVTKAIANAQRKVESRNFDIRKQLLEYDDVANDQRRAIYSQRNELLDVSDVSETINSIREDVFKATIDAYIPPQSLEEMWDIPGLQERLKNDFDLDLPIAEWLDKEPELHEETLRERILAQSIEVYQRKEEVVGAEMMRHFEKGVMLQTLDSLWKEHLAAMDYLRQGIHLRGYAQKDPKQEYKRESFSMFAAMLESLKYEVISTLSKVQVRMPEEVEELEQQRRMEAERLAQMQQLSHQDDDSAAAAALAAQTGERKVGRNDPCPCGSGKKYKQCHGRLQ
For assay [2], the target named is T1, Ubiquitin-activating enzyme e1, putative (Leishmania donovani (strain BPK282A1)) (UniProt E9BSI1).
T1 sequence (whole entry): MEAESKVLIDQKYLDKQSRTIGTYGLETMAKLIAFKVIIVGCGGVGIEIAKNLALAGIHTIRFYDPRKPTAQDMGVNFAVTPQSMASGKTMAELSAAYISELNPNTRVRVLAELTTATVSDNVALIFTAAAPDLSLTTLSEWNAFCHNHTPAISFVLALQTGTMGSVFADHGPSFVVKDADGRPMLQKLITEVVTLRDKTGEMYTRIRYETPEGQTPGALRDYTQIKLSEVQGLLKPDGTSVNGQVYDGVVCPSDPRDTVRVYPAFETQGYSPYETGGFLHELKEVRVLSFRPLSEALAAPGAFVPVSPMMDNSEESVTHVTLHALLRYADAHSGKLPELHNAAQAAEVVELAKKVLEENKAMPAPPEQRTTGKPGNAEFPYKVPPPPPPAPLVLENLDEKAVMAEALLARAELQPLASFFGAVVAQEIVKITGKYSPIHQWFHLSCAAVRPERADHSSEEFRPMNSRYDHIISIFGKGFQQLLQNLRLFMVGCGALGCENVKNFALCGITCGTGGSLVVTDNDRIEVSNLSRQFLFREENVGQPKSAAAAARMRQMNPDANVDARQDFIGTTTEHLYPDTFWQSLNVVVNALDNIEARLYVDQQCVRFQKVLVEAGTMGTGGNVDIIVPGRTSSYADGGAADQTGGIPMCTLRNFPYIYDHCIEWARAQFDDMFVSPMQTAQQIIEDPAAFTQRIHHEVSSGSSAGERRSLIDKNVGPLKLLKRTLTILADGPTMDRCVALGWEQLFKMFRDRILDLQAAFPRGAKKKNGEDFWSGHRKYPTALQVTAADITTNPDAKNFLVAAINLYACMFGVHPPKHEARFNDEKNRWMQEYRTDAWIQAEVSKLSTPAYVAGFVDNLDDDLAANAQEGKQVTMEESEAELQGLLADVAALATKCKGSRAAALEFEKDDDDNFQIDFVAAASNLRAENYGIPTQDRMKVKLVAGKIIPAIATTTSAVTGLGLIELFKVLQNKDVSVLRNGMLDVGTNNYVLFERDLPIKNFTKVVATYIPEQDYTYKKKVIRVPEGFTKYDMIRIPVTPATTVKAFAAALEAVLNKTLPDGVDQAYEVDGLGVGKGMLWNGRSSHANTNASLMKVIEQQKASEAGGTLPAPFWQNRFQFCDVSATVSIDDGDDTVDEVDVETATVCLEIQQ
Description: Leishmania donovani Ubiquitin Activating Enzyme (LdE1). Format: functional. To be noted: 30 µM.

The target in assay [3] is AMP-activated protein kinase, AMPK (Homo sapiens) (UniProt P54646+O43741+P54619+Q9UGJ0+Q9Y478+Q13131+Q9UGI9). The assay is described as follows: AMP-dependent Kinase enzyme assay. An in vitro enzyme assay that detects ADP turnover that is directly proportional to AMPK activity. This uses naive AMPK that is activated during the assay with MK-8722. It counts as functional. To be noted: 30 µM.

Assay [4] deals with Sialic acid-binding Ig-like lectin 9 (Homo sapiens) (UniProt Q9Y336). Description: Hs-Siglec9 ALPHAscreen SOP 20170721. To be noted: 10 µM. A general note: In Alpha technology, singlet oxygen from a donor bead excites a nearby acceptor bead.
Chain of Sialic acid-binding Ig-like lectin 9 (Homo sapiens) (Q9Y336 whole entry): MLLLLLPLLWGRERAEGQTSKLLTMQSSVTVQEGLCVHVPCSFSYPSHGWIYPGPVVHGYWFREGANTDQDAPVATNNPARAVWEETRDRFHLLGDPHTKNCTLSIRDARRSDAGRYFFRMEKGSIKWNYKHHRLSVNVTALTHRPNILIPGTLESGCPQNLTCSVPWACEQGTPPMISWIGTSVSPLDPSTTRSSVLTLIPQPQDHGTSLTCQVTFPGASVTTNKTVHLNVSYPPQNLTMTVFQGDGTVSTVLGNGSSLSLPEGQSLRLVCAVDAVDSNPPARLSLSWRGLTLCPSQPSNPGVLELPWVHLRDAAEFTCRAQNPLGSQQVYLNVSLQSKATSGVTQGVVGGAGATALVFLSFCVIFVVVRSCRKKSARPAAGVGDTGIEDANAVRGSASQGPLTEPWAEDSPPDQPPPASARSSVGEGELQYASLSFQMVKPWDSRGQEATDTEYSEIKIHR
For a further assay, the system named is Trypanosoma cruzi. Description: Trypanosoma cruzi phosphomannomutase and mannose-1-phosphate guanylyltransferase assay. Format: functional. The settings on record: 10 µM.
Assay [5] addresses T2, Arginase-2, mitochondrial (Homo sapiens) (UniProt P78540).
T2 sequence (whole entry): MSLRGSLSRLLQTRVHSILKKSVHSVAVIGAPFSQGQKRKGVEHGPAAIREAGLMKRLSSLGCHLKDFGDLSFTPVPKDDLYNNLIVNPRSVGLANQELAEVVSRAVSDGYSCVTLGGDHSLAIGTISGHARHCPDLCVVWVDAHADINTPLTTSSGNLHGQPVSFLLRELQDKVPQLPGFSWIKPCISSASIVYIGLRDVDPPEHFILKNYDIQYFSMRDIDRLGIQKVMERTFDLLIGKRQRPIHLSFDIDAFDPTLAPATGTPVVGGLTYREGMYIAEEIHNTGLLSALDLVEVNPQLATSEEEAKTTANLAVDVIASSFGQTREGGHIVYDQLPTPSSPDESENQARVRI
The assay is described as follows: in vitro enzyme assay to detect the production of urea directly proportional to the activity of Arginase II. Further: in the data most compounds retested in dose-response had high values. Format: functional. To be noted: 33.3 µM.

The target of assay [6] is T3, Proteasome subunit beta (Trypanosoma cruzi) (UniProt O96673).
T3 sequence (whole entry): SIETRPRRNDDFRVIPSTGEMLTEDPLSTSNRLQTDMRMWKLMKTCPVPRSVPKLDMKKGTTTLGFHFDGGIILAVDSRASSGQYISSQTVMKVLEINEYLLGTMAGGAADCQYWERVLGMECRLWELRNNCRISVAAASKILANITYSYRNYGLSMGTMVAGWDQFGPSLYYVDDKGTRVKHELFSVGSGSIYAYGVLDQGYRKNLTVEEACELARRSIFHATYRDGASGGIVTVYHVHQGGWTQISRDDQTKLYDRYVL
Description: Trypanosoma cruzi proteasome chymotrypsin-like activity (TcProtChymo) assay. Further: in the data most compounds retested in dose-response had high values. Format: functional. The settings on record: 9.37 µM.

For another assay, the species on record is Homo sapiens. The assay is described as follows: To identify inhibition of the IFN signalling (Jak-Stat) pathway via expression of an eGFP reporter gene under the control of an IFN-stimulated response element (ISRE) containing MxA promoter. The settings on record: 30 µM. Format: functional. (A reporter such as luciferase makes a cellular process visible.)

Assay [7] deals with T4, Tyrosyl-tRNA synthetase, putative (Trypanosoma cruzi (strain CL Brener)) (UniProt Q4DSP6).
T4 sequence (whole entry): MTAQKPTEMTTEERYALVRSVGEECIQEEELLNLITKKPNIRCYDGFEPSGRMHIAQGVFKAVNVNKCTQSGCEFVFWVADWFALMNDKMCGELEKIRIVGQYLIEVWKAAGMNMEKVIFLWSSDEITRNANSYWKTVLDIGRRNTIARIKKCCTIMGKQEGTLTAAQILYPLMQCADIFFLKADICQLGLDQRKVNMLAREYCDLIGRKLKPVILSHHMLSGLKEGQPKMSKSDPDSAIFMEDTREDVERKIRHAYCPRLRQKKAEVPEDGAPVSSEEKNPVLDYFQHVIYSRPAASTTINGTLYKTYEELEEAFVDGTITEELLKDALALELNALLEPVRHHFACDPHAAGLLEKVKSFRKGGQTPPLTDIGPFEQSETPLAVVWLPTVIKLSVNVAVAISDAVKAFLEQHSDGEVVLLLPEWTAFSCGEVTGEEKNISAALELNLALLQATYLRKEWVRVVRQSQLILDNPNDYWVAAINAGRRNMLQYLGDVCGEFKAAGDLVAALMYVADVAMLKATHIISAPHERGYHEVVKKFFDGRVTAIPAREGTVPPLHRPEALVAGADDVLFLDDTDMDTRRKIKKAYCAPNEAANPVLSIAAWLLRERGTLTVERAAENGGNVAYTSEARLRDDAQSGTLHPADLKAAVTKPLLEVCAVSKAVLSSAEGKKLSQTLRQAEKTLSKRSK
Description: Trypanosoma cruzi tyrosyl tRNA synthetase (TcYRS) _High Tyrosine SOP. Further: in the data most compounds retested in dose-response had high values. It counts as functional. To be noted: 30 µM.

The target of assay [8] is T4, Tyrosyl-tRNA synthetase, putative (Trypanosoma cruzi (strain CL Brener)). Description: Trypanosoma cruzi tyrosyl tRNA synthetase (TcYRS) SOP. Format: functional. The settings on record: 30 µM.
Assay [9] addresses Chromo domain-containing protein 1 (Saccharomyces cerevisiae (strain ATCC 204508 / S288c) (Baker's yeast)) (UniProt P32657). The assay is described as follows: ScCHD-1 Enzyme Inhibition Assay. Further: in the data most compounds retested in dose-response had high values. It counts as functional. To be noted: 30 µM.

For some of these results: Results with a measured potency or affinity are listed apart.

Chain of Chromo domain-containing protein 1 (Saccharomyces cerevisiae (strain ATCC 204508 / S288c) (Baker's yeast)) (P32657 whole entry, the tested form may be a part): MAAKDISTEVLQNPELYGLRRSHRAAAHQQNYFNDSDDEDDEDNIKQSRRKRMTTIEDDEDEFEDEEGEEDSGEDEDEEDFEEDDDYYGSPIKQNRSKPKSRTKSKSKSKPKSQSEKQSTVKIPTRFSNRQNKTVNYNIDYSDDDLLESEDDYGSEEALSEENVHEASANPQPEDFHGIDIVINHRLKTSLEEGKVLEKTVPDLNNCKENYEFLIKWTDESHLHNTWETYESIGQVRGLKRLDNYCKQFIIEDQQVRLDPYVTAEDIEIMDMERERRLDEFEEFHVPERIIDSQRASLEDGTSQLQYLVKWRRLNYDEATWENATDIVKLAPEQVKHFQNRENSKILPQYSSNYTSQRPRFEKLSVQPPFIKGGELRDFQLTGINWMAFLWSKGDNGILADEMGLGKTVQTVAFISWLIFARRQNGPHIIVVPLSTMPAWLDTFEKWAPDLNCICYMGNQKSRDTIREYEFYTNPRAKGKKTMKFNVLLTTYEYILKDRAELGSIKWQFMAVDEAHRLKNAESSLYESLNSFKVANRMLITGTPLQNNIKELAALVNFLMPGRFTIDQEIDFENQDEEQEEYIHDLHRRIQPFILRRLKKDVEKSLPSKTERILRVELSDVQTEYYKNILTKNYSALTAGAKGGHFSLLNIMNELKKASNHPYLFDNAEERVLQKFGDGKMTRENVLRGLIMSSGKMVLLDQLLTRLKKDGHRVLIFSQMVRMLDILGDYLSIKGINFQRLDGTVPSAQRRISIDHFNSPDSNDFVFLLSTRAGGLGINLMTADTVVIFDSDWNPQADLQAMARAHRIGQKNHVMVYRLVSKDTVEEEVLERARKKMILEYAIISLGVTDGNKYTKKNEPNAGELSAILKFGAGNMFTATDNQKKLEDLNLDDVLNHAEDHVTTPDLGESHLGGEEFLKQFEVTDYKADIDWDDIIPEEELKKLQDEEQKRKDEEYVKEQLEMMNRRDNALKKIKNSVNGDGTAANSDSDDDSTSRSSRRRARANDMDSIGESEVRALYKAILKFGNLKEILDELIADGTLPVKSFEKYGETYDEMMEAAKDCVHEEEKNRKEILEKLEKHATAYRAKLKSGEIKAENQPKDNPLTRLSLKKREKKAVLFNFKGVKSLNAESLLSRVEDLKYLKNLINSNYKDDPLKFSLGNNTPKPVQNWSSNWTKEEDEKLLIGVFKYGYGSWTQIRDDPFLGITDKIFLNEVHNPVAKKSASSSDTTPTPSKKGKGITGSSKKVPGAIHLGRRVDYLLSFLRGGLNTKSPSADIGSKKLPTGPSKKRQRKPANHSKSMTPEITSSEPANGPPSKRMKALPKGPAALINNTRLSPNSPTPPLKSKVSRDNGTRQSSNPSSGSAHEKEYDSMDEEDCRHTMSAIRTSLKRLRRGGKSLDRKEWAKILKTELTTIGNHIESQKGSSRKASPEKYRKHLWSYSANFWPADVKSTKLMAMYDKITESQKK

`Cc1ccc(CNC(=O)CN2CCN(CC(O)c3ccco3)CC2)cc1` (stereo unspecified): the Percent Effect in assay [1] was -2.27%; in assay [2] it was 20.8%; in assay [3], -4.52%; in assay [4] it was -0.747%; in the assay with Trypanosoma cruzi, 0.0986%; in assay [5] it was -1.94%. Further, the Percent Effect in [6] is 9.4%; in the assay listed under Homo sapiens, 7.63%; in assay [7], 4.23%; in assay [8], 24.4%; in assay [9] it was -10.3%.

In the case of `O=C(CCc1cscn1)NS(=O)(=O)c1ccc2ccccc2c1`, the Percent Effect in [1] is -4.59%; in assay [2], 1.39%; in assay [3], -10.1%; in [4], 23.9%; in the assay with Trypanosoma cruzi, 3.4%; in [5] it was 4.42%. Moreover, the Percent Effect in assay [6] was 0.877%; in the assay filed under Homo sapiens, 0.282%; in assay [7], 8.42%; in assay [8] it was 5.13%; in [9] it was -4.15%.

Consider `Cc1nc(C2CCCN(C(=O)c3cccc(S(C)(=O)=O)c3)C2)no1` (stereo unspecified), for which the Percent Effect is -1.36% in assay [1]; -1.27% in assay [2]; 5.98% in [3]; 4.04% in assay [4]; -1.95% in the assay on Trypanosoma cruzi; 7.96% in assay [5]. The Percent Effect was 12.3% in assay [6]; -20.9% in the assay listed under Homo sapiens; 0% in [7]; 0% in [8]; 3.1% in assay [9].

With `Cc1nnc2n1CCN(C(=O)c1cc(Cl)c(Cl)n1C)C2`, the Percent Effect in assay [1] is -1.98%; in assay [2], 5.26%; in assay [3], -1.75%; in assay [4], 6.76%; with Trypanosoma cruzi it was 2.63%; in assay [5], -1.53%. Moreover, the Percent Effect in assay [6] was 0.501%; in the assay listed under Homo sapiens, -1.85%; in assay [7], -1.47%; in assay [8] it was 7.32%; in assay [9] it was -1.57%.

In the case of `CN1CCN(Cc2nnc(C3CCN(CC4CC4)CC3)n2C)CC1`, the Percent Effect in [1] came to 0.271%; in assay [2] it was 8.22%; in assay [3], 4.92%; in assay [4] it was 1.71%; in the assay on Trypanosoma cruzi, 3.13%; in assay [5], 7.27%. For the same compound, the Percent Effect is 13.3% in assay [6]; 22.3% in the assay listed under Homo sapiens; 8.6% in assay [7]; 17.5% in assay [8]; -3.38% in [9].

For `O=C(Cn1cc(C(=O)O)ccc1=O)NCc1ccc(F)c(Cl)c1`, the Percent Effect is -2.28% in [1]; 9.33% in [2]; -1.08% in [3]; -0.406% in assay [4]; 4.91% in the assay on Trypanosoma cruzi; -6.87% in assay [5]. Besides, the Percent Effect in assay [6] was 11.7%; in the assay listed under Homo sapiens, 27%; in assay [7] it was 4.23%; in [8] it was 12.8%; in assay [9] it was -7.6%.

Turning to `Cc1nn(CC(=O)N2CCC(Nc3cccnn3)CC2)c(C)c1Cl`, the Percent Effect was -7.99% in assay [1]; 10.5% in assay [2]; -2.51% in assay [3]; 1.71% in [4]; 10.3% with Trypanosoma cruzi; -4.6% in assay [5]. Moreover, the Percent Effect in [6] is 4.68%; in the assay filed under Homo sapiens it was 14.1%; in [7], 6.37%; in assay [8], 19.5%; in assay [9], -11.8%.

On to `CSc1ncccc1C(=O)NCc1ccc(CS(=O)(=O)NC(C)C)cc1`, for which the Percent Effect was -2.86% in assay [1]; 13.9% in assay [2]; 2.75% in assay [3]; -0.901% in [4]; -1.74% in the assay on Trypanosoma cruzi; 3.23% in [5]. For the same compound, the Percent Effect in assay [6] is 15.4%; in the assay filed under Homo sapiens, 21.4%; in assay [7] it was 2.08%; in assay [8] it was 2.53%; in [9] it was -26.4%.

On to `CNC(=O)N1C[C@H]2CC[C@@]3(N=C(c4ccccc4)NC3=O)[C@H]2C1`, for which the Percent Effect in [1] was -5.03%; in assay [2], 2.6%; in assay [3] it was 0.951%; in [4] it was 7.17%; with Trypanosoma cruzi, 9.73%; in assay [5] it was -67.6%. The Percent Effect in assay [6] is 9.48%; in the assay filed under Homo sapiens it was 12.9%; in assay [7] it was 2.15%; in [8], 11.1%; in assay [9], -1.88%.

In the case of `Cc1nc2ccnn2c(C)c1CCC(=O)N1CCN(C2CC2)CC1`, the Percent Effect is -4.83% in assay [1]; 18.4% in assay [2]; 9.42% in assay [3]; -13.6% in assay [4]; -7.38% in the assay with Trypanosoma cruzi; 0.719% in assay [5]. For the same compound, the Percent Effect was 10.9% in assay [6]; 7.93% in the assay filed under Homo sapiens; 4.43% in [7]; 13.6% in assay [8]; -7.28% in assay [9].

Turning to `CC(=O)N(C)c1nc(CN2CCCCC2Cn2cncn2)cs1` (stereo unspecified), the Percent Effect in assay [1] is -8.24%; in assay [2], 7.79%; in assay [3], -1%; in [4], 0.729%; in the assay with Trypanosoma cruzi, -5.99%; in assay [5], -1.42%. The Percent Effect in [6] was 7.43%; in the assay listed under Homo sapiens, 27.8%; in assay [7], 5.83%; in assay [8], 7.32%; in [9] it was -6.12%.
